As usually defined, the AC50 is the concentration giving half of the maximal activity seen.

Molecules are shown by their SMILES. Records with an inconclusive call do not appear. Some structures have more than one record in an assay (separate samples or runs), and their calls can disagree. Active and inactive are the calls of the source. The calls were made as follows, unless noted: active = hit-call score of the fitted dose curve at least 0.9, where 1 is the maximum; inconclusive = response in the unintended direction; inactive = score below 0.9.

The source of these data is PubChem BioAssay (EPA / NIEHS).

Test [1] addresses Agonist Androgen Response Element (ARE), AR (gene 367) (UniProt P10275). The experiment in a line: OT_AR_ARELUC_AG_1440: Odyssey Thera (OT) 24-hour CHO-K1 Luciferase Assay for Agonist Androgen Response Element (ARE) (AID 2283379). In outline:
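Gain-of-signal reporter endpoint: cells (CHO-K1, hamster) are treated 24 h, luciferin/ATP reagent added, and luminescence compared with DMSO baseline.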

Test [2] concerns the target Estrogen receptor beta (Homo sapiens) (UniProt Q92731). The test is described as follows: OT_ER_ERbERb_1440: Odyssey Thera (OT) 24-hour HEK293T Protein-Complementation Assay for Estrogen Receptor-beta/-beta Homodimer (AID 2283380).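 Also: scored as signal increase over DMSO baseline for both agonists and antagonists.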 The gist of the method: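 HEK293T cells stably expressing ER beta LBD (aa 310-547) homodimer fragment-complementation reporter, dosed 24 h. Cells formaldehyde-fixed, Draq5-stained; gain in nuclear (agonist) or nuclear plus cytoplasmic (antagonist) fluorescence versus DMSO read by laser scanning cytometry.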

The target in test [3] is Retinoic acid receptor RXR-alpha (Homo sapiens) (UniProt P19793). The test is described as follows: OT_NURR1_NURR1RXRa_0480: Odyssey Thera (OT) 8-hour HEK293T Protein Complementation Assay for Nurr1/retinoid X receptor (RXR) (AID 2283385). The gist of the method:
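Interaction of Nurr1 with RXRα read as reconstituted reporter fluorescence in a HEK293T fragment-complementation system, 8 h post-treatment; increase over DMSO baseline analysed.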

For test [4] the target is unchanged. The experiment in a line: OT_NURR1_NURR1RXRa_1440: Odyssey Thera (OT) 24-hour HEK293T Protein Complementation Assay for Nurr1/retinoid X receptor (RXR) (AID 2283386). The gist of the method:
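Gain in fluorescence, fitted relative to DMSO, reflects Nurr1–RXRα association in HEK293T cells after 24 h dosing. Bait and prey are each linked to a reporter-protein fragment that reassembles on interaction.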

Test [5] concerns the target Peroxisome proliferator-activated receptor gamma (Homo sapiens) (UniProt P37231). The test is described as follows: OT_PPARg_PPARgSRC1_0480: Odyssey Thera (OT) 8-hour Protein-Complementation Assay for Peroxisome Proliferator-activated Receptor Gamma / SRC-1 Co-activator (AID 2283387).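 Also: nuclear to cytoplasmic split Venus YFP fluorescence ratio reporting PPARg SRC-1 interaction.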 The gist of the method:
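HEK293T transiently transfected with PPARg and SRC-1 fused to Venus YFP fragments, compounds 8 h at 37C. Fixed, Draq5-stained cells imaged; nuclear/cytoplasmic 488 nm fluorescence ratio over at least 350 cells per image; gain fitted versus DMSO.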

Test [6] has the same target. The experiment in a line: OT_PPARg_PPARgSRC1_1440: Odyssey Thera (OT) 24-hour Protein-Complementation Assay for Peroxisome Proliferator-activated Receptor Gamma/ SRC-1 Co-activator (AID 2283388). The gist of the method: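 Readout: nuclear-to-cytoplasmic 488 nm fluorescence ratio, ≥350 cells per image, 8 images per well, after 24 h compound exposure of HEK293T expressing PPARg/SRC-1 split-YFP fusions. Activity fitted in positive direction against DMSO.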

Test [7] is described as follows: CEETOX_H295R_OHPREG: CeeTox H295R High-throughput Steroidogenesis Assay for OH-Pregnenolone (OHPREG) (AID 2283434; active = hit-call score of the fitted dose curve at least 0.9, where 1 is the maximum; inactive = score below 0.9). Conditions: actives raise or lower the signal. The gist of the method: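 H295R, 10 uM forskolin pre-stim 48 h; test chemical 48 h, 0.1% DMSO final. MTBE extraction, reverse-phase C18 HPLC-ESI+ MS/MS of medium. Gain/loss vs DMSO; viability by MTT in same wells.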

A short description of test [8]: CEETOX_H295R_OHPROG: CeeTox H295R High-throughput Steroidogenesis Assay for OH-Progesterone (OHPROG) (AID 2283435; active = hit-call score of the fitted dose curve at least 0.9, where 1 is the maximum; inactive = score below 0.9;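 as to AC50: 17alpha-hydroxyprogesterone secreted into medium measured by HPLC-MS/MS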). The note with it: actives raise or lower the signal. In outline: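 Medium steroid levels read by LC-MS/MS after 48 h chemical treatment (0.1% DMSO) of human adrenal H295R cells that had been forskolin-primed (10 uM, 48 h). Gain or loss fitted against DMSO; MTT cytotoxicity checked per well.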

Test [9] in a line: CEETOX_H295R_ANDR: CeeTox H295R High-throughput Steroidogenesis Assay for Androstenedione (ANDR) (AID 2283436; active = hit-call score of the fitted dose curve at least 0.9, where 1 is the maximum; inactive = score below 0.9;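 also: human H295R adrenal cells exposed for 48 h with androstenedione measured in medium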). The note with it: actives raise or lower the signal. The gist of the method: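 48 h chemical exposure, H295R cells, DMEM/F12 + ITS+ and Nu-Serum. Medium androstenedione: MTBE extraction, C18 reverse-phase HPLC, ESI+ MS/MS. Fit bidirectional vs DMSO; MTT viability in same wells.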

The target of test [10] is Bile acid receptor (Homo sapiens) (UniProt Q96RI1). The test is described as follows: OT_FXR_FXRSRC1_0480: Odyssey Thera (OT) 8-hour HEK293T Protein-Complementation Assay for Farnesoid X receptor/SRC-1 Co-activator (AID 2283383). The gist of the method:
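Binding of FXR to coactivator SRC-1 was read as fluorescence from a reconstituted split reporter in HEK293T cells, 8 h after chemical addition. Only increases in signal versus DMSO were fit.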

The target is the same in test [11]. The experiment in a line: OT_FXR_FXRSRC1_1440: Odyssey Thera (OT) 24-hour HEK293T Protein-Complementation Assay for Farnesoid X receptor/SRC-1 Co-activator (AID 2283384). The gist of the method: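 Protein-fragment complementation: FXR and SRC-1 fused to reporter fragments that reassemble on interaction, read by fluorescence intensity. Human HEK293T cells measured 24 h post-dose; positive-direction fit versus DMSO.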

Test [12] can be described thus: CEETOX_H295R_11DCORT: CeeTox H295R High-throughput Steroidogenesis Assay for 11-Deoxycortisol (11DCORT) (AID 2283432; active = hit-call score of the fitted dose curve at least 0.9, where 1 is the maximum; inactive = score below 0.9;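 as to AC50: 11-deoxycortisol secreted into the medium measured by LC-MS/MS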). Conditions: actives raise or lower the signal. The gist of the method:
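H295R cells prestimulated 48 h with 10 uM forskolin, then exposed 48 h to chemical in 0.1% DMSO. 11-Deoxycortisol in medium quantified by HPLC-MS/MS after MTBE extraction; bidirectional fit versus DMSO. MTT viability read in same wells.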

A short description of test [13]: CEETOX_H295R_CORTIC: CeeTox H295R High-throughput Steroidogenesis Assay for Corticosterone (CORTIC) (AID 2283437; active = hit-call score of the fitted dose curve at least 0.9, where 1 is the maximum; inactive = score below 0.9;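 also: corticosterone secreted into medium quantified by mass spectrometry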;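 as to AC50: human H295R adrenal cells prestimulated with forskolin before chemical exposure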). Conditions: actives raise or lower the signal. In outline: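 48 h forskolin (10 uM) prestim, then 48 h chemical exposure, final DMSO 0.1%. Readout: corticosterone in medium by LC-MS/MS after MTBE extraction. Gain/loss fit vs DMSO; MTT viability in same wells.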

Test [14] is described as follows: CEETOX_H295R_CORTISOL: CeeTox H295R High-throughput Steroidogenesis Assay for Cortisol (AID 2283438; active = hit-call score of the fitted dose curve at least 0.9, where 1 is the maximum; inactive = score below 0.9). The note with it: actives raise or lower the signal. The gist of the method:
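Cortisol measured by HPLC-MS/MS after MTBE extraction of medium from H295R cells exposed 48 h to chemical (0.1% DMSO), following 48 h prestimulation with 10 uM forskolin. Viability assessed by MTT in the same wells.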

Test [15] in a line: CEETOX_H295R_DOC: CeeTox H295R High-throughput Steroidogenesis Assay for DOC (AID 2283439; active = hit-call score of the fitted dose curve at least 0.9, where 1 is the maximum; inactive = score below 0.9). The note with it: actives raise or lower the signal. In outline: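 11-Deoxycorticosterone quantified in medium by MTBE extraction and HPLC-MS/MS after 48 h chemical exposure (0.1% DMSO) of forskolin-primed (10 uM, 48 h) H295R cells. Same-well MTT viability; data fitted bidirectionally against DMSO.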

Test [16] has as its target Estrogen receptor (Homo sapiens) (UniProt P03372). The experiment in a line: OT_ERa_GFPERaERE_0480: Odyssey Thera (OT) 8-hour HeLa Transcription Induction Assay for Estrogen Receptor (AID 2283381; active = hit-call score of the fitted dose curve at least 0.9, where 1 is the maximum; inactive = score below 0.9). In outline: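 Fluorescence microscopy with high-content image analysis measures ERE-driven GFP induction in HeLa cells at 8 h post-dose. Increases fitted against DMSO baseline.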

The target is the same in test [17]. The experiment in a line: OT_ERa_GFPERaERE_0120: Odyssey Thera (OT) 2-hour HeLa Transcription Induction Assay for Estrogen Receptor (AID 2283382). The gist of the method:
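Fluorescence-microscopy images of the GFP-ERα/ERE reporter, scored by high-content image algorithms, give the readout. HeLa exposure lasted 2 h, and only signal increase over DMSO was fitted.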

Test [18] can be described thus: CEETOX_H295R_ESTRADIOL: CeeTox H295R High-throughput Steroidogenesis Assay for Estradiol (AID 2283440; active = hit-call score of the fitted dose curve at least 0.9, where 1 is the maximum; inactive = score below 0.9;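 also: estradiol secreted into medium quantified by LC-MS/MS after dansyl derivatisation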). The note with it: actives raise or lower the signal. The gist of the method:
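H295R, 48 h forskolin (10 uM) prestim → 48 h compound, 0.1% DMSO final. Estradiol in medium: MTBE extraction, dansyl chloride derivatization, LC-MS/MS. Fit bidirectional vs DMSO baseline; MTT viability in same wells.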

Test [19] can be described thus: CEETOX_H295R_ESTRONE: CeeTox H295R High-throughput Steroidogenesis Assay for Estrone (AID 2283441; active = hit-call score of the fitted dose curve at least 0.9, where 1 is the maximum; inactive = score below 0.9). The note with it: actives raise or lower the signal. In outline:
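Estrone secreted into medium quantified by LC-MS/MS after dansyl chloride derivatization, following 48 h chemical exposure (0.1% DMSO final) of forskolin-prestimulated (10 uM, 48 h) H295R cells; gain or loss fitted against DMSO; MTT viability in same wells.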

Sequence of Agonist Androgen Response Element (ARE), AR (gene 367) (P10275 whole entry, looked up): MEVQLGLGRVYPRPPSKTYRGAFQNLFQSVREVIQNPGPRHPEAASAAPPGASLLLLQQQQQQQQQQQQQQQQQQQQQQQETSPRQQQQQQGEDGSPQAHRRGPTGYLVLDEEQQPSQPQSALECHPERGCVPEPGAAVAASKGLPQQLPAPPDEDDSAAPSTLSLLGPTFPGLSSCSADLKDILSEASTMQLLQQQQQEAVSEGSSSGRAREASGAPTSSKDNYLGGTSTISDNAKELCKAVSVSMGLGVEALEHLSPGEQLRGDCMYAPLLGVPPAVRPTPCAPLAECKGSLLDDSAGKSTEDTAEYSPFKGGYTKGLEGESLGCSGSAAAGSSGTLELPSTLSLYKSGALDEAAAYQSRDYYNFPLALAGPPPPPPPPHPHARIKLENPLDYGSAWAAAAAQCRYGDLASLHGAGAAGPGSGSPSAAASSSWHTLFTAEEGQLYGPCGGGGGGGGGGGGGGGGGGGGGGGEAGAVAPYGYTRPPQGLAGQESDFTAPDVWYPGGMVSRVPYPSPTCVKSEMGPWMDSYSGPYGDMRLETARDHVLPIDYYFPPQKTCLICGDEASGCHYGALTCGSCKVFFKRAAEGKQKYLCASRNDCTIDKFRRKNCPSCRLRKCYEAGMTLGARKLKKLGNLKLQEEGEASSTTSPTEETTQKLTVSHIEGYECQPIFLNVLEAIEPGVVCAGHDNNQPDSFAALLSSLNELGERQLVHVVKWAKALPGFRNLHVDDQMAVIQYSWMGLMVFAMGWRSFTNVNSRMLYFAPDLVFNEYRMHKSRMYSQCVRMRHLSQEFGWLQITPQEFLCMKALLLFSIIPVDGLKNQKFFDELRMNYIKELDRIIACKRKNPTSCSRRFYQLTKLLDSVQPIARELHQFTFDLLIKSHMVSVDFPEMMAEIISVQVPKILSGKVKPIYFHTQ
Sequence of Bile acid receptor (Homo sapiens) (Q96RI1 whole entry, looked up): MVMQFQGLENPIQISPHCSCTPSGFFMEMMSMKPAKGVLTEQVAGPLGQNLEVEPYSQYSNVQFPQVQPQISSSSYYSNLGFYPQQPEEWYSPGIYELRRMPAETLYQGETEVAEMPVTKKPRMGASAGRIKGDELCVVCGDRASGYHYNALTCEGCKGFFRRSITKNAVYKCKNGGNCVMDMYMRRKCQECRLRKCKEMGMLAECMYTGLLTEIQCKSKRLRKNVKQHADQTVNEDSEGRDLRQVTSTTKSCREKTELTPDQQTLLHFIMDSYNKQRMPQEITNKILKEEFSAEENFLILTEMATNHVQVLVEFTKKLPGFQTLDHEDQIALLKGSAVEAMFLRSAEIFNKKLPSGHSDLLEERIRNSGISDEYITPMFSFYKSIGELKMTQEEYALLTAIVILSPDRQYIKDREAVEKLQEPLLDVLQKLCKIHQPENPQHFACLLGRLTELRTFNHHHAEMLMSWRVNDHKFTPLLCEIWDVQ
Sequence of Retinoic acid receptor RXR-alpha (Homo sapiens) (P19793 whole entry, looked up, the tested form may be a part): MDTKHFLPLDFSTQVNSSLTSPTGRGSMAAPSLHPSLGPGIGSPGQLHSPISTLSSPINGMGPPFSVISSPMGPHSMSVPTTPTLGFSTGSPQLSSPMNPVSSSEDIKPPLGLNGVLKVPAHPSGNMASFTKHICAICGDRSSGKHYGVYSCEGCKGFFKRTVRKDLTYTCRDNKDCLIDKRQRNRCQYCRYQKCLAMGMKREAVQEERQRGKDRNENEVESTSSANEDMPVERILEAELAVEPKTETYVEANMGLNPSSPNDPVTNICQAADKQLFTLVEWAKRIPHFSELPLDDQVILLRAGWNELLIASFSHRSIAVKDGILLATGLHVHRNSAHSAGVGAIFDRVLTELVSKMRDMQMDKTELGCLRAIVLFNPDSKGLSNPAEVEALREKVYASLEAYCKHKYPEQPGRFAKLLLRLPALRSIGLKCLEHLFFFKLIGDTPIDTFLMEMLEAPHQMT
Sequence of Estrogen receptor beta (Homo sapiens) (Q92731 whole entry, looked up, the tested form may be a part): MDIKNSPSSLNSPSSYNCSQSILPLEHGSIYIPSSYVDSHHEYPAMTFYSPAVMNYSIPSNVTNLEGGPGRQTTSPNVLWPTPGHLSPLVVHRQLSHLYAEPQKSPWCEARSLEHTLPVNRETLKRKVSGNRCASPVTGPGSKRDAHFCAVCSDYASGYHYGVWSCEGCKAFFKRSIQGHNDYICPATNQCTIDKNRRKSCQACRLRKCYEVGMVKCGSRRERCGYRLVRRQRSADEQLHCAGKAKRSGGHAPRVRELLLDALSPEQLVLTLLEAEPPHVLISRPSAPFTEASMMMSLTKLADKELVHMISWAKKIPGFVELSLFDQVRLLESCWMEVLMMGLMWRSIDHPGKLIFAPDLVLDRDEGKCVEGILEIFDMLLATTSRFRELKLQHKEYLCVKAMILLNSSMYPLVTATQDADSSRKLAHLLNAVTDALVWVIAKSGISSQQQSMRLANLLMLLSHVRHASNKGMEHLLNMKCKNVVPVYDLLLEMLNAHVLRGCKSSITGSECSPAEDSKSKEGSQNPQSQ
Sequence of Peroxisome proliferator-activated receptor gamma (Homo sapiens) (P37231 whole entry, looked up, the tested form may be a part): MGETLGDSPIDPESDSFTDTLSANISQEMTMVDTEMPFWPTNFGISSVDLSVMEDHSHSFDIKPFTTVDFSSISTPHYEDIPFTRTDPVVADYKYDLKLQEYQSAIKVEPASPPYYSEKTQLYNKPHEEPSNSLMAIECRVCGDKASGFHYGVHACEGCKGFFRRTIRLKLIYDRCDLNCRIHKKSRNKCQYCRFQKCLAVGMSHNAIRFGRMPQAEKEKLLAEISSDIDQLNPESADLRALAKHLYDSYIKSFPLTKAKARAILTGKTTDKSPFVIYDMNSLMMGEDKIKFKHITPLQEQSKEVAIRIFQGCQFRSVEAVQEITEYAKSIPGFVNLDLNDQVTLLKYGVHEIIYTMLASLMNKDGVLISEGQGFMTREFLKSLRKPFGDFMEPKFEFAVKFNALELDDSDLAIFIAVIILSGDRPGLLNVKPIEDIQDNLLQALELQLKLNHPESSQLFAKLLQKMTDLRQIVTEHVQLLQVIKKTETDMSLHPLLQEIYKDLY
Sequence of Estrogen receptor (Homo sapiens) (P03372 whole entry, looked up): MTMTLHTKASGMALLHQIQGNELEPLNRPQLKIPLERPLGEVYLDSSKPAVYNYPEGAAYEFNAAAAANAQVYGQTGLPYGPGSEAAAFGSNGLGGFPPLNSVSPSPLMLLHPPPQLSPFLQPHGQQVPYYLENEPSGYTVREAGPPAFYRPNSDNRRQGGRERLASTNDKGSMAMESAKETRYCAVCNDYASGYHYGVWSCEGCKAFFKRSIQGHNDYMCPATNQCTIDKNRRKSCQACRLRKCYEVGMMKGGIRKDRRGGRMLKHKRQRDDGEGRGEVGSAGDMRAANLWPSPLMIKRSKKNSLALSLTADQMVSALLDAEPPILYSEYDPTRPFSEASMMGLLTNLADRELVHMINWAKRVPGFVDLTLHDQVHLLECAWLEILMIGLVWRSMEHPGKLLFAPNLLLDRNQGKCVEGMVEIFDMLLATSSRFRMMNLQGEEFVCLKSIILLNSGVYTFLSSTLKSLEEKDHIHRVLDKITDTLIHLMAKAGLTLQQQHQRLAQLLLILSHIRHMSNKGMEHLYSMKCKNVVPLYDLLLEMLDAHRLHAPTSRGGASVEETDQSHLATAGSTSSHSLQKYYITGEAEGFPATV

For the compound `O=C(O)c1cccc(N(Cc2cccnc2)c2ccc(OC(F)F)c(OC(F)F)c2)c1`, the compound was called inactive in test [1], in [2], in [5], in test [6], in [7] and in test [9]. Moreover, the AC50 in test [3] is 29.4 µM (active); in test [4] it was 32.4 µM (active); in test [8], 7.82 µM (active).

Regarding `CCOc1cccc(-n2cc(C(=O)N3CCN(c4cc(C(=O)O)c5ccccc5c4)CC3)nc2-c2ccc(C)cc2)c1`, the result in test [1], in test [2], in test [5], in test [6], in test [12] and in test [7] was inactive. The compound was classed as inactive in test [8], in [9], in [13], in test [14] and in test [15]. The AC50 in test [10] and in test [11] was 11.3 µM (active) each time.

`Fc1ccccc1[C@@H](F)COC1CCC(Nc2ncnc3[nH]ncc23)CC1` (stereo not given in full): the call in [1], in [2], in test [3], in test [5], in test [6] and in test [9] was inactive. Also, the compound was classed as inactive in test [15]. Further, the AC50 was 5 µM (active) in test [12]; 5 µM (active) in test [7]; 3.91 µM (active) in [8]; 1.41 µM (active) in test [13]; 5 µM (active) in [14].

As for `CC(C)=CCC/C(C)=C/CO`, the compound was called inactive in test [1], in [10], in [3], in [4], in test [5] and in test [6].

Turning to `COC(=O)c1c(Cl)c(Cl)c(C(=O)OC)c(Cl)c1Cl`, the result in test [2], in [16], in [17], in test [11], in test [3] and in [4] was inactive. Also, the outcome in test [5], in test [6], in [12], in [7], in test [8] and in test [14] was inactive. Also, the call in test [19] was inactive. The AC50 in test [10] is 72.2 µM (active); in [3] it was 68.6 µM (active); in [13] it was 16.1 µM (active); in test [15], 50 µM (active); in [18], 27.4 µM (active).

Take `C1N2CN3CN1CN(C2)C3`: the compound was classed as inactive in test [1], in test [2], in test [10], in [11], in test [3] and in test [4]. Besides, the call in [5] and in test [6] was inactive.

Consider `CCCCCCc1ccc(O)cc1O`, for which the call in test [1], in test [3], in test [5] and in [6] was inactive.

Consider `Cc1ccc(O)cc1`, for which the compound was called inactive in [1], in test [2], in [10], in test [11], in [3] and in test [4]. Also, the call in [5], in [6], in [12], in test [7], in test [8] and in test [9] was inactive. Also, the compound was called inactive in [13], in [14] and in test [15].
